Reference: the supplement of paper PMC6555819

Assays:
Test in all cases: PBM binding z-score (relative to random genomic background probes); higher = stronger binding; sequences stand for … in GC…GCGATTGACAGCGTAGAATGAAGG
[1] = test system: PPARg:RXRa DBDmut IVT, anti-RXR (DBD mutation: RXRa K156A/R161A, NR concentration 270 nM, RXRa partner concentration 90 nM)
Procedure, shortened: (§1)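 Random background probes are the reference for binding z-scores. These scores derive from regression-normalized fluorescence on custom Agilent 4×180K protein-binding microarrays incubated 1 h with ligand-free nuclear receptor dimers. Binding was detected with antibodies against each partner (one per run).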

[2] = test system: PPARg:RXRa IVT, anti-PPARg (NR concentration 270 nM, RXRa partner concentration 90 nM)
Procedure, shortened: as §1

[3] = test system: PPARg DBDmut:RXRa IVT, anti-PPARg (DBD mutation: PPARg1 K132A/R137A, NR concentration 270 nM, RXRa partner concentration 90 nM)
Procedure, shortened: as §1

[4] = test system: PPARg DBDmut IVT, anti-PPARg (DBD mutation: PPARg1 K132A/R137A, NR concentration 270 nM)
Procedure, shortened: as §1

[5] = test system: PPARg homodimer (NR concentration 180 nM)
Procedure, shortened: as §1

[6] = test system: PXR:RXRa (NR concentration 270 nM, RXRa partner concentration 90 nM)
Procedure, shortened: as §1

[7] = test system: PXR homodimer (NR concentration 270 nM)
Procedure, shortened: as §1

[8] = test system: RARa:RXR (NR concentration 270 nM, RXRa partner concentration 90 nM)
Procedure, shortened: as §1

[9] = test system: RARa homodimer (NR concentration 270 nM)
Procedure, shortened: as §1

[10] = test system: RARb:RXRa (NR concentration 270 nM, RXRa partner concentration 90 nM)
Procedure, shortened: as §1

[11] = test system: RARb homodimer (NR concentration 270 nM)
Procedure, shortened: as §1

[12] = test system: RARg:RXRa (NR concentration 270 nM, RXRa partner concentration 90 nM)
Procedure, shortened: as §1

[13] = test system: RARg homodimer (NR concentration 270 nM)
Procedure, shortened: as §1

[14] = test system: RXRa DBDmut IVT, anti-RXR (DBD mutation: RXRa K156A/R161A, NR concentration 90 nM)
Procedure, shortened: as §1

[15] = test system: RXRa homodimer (NR concentration 180 nM)
Procedure, shortened: as §1

[16] = test system: THRa:RXRa (NR concentration 90 nM, RXRa partner concentration 90 nM)
Procedure, shortened: as §1

[17] = test system: THRa homodimer (NR concentration 90 nM)
Procedure, shortened: as §1

[18] = test system: VDR homodimer (NR concentration 270 nM)
Procedure, shortened: as §1

Sequence | PBM binding z-score [1] | PBM binding z-score [2] | PBM binding z-score [3] | PBM binding z-score [4] | PBM binding z-score [5] | PBM binding z-score [6] | PBM binding z-score [7] | PBM binding z-score [8] | PBM binding z-score [9] | PBM binding z-score [10] | PBM binding z-score [11] | PBM binding z-score [12] | PBM binding z-score [13] | PBM binding z-score [14] | PBM binding z-score [15] | PBM binding z-score [16] | PBM binding z-score [17] | PBM binding z-score [18]
AGTCAAAGTTCGCTAGGTAACGTAAGATTCAGCT | 0.109 | 1.13 | 0.0923 | 0.244 | 0.129 | 0.563 | 0.141 | 0.661 | 0.175 | 2 | 0.79 | 1.41 | 1.49 | 1.92 | 0.868 | 0.668 | -0.0669 | 0.872
ATCTCTAGGTAAAGATAGTTCAGTGTATGCAAAT | 1.71 | 1.89 | 0.591 | 1.15 | 1.3 | 1.32 | 0.866 | 1.11 | 0.968 | 0.53 | 1.22 | 0.725 | 0.952 | 0.412 | 0.465 | 1.05 | 0.467 | 0.96
ACTTACGGGTCAACGAGGTTATCGCACGCGTATA | 4.15 | 4.2 | 2.65 | 1.38 | 3.14 | 5.58 | 4.21 | 5.88 | 0.958 | 4.4 | 3.52 | 5.86 | 5.38 | 3 | 6.75 | 4.19 | 1.23 | 4.34
GCGACTCGGGCATCAGCAGGTTACCATAACTTAA | 0.301 | -0.204 | -0.845 | -1.46 | -0.774 | -0.236 | -0.725 | 0.133 | -0.931 | 0.242 | 0.226 | 0.257 | 0.0755 | -0.281 | 0.133 | 0.266 | -0.36 | -0.501
CCTATTAGTTGACCATAATGGCAACCGAAGCTCG | 0.772 | 0.551 | 0.742 | 1.21 | 2 | 0.599 | 1.05 | 0.673 | 2.52 | 0.621 | 0.786 | 0.589 | 0.606 | 0.918 | 0.421 | 0.384 | 0.631 | 1.12
TAGCCTAGGTCATTGGGCCAGTAAAGTACGCATC | 2.98 | 3.93 | -0.798 | -0.582 | 0.663 | 1.55 | -0.454 | 2.08 | 0.18 | 3.63 | 2.78 | 3.91 | 4.25 | 1.61 | 3.1 | 2.69 | 0.775 | 1.48
AGTCGAAGTTCATCTAGGTAACGTAAGATATGCT | 0.32 | 2.06 | 0.625 | 0.713 | 1.04 | 3.3 | 2.97 | 1.67 | 0.799 | 3.05 | 2.11 | 2.84 | 3.19 | 3.88 | 1.91 | 2.31 | -0.00664 | 3.81
